# What was measured:
# [1] = molecular target: T1, Serine/threonine-protein kinase TBK1 (Homo sapiens) (UniProt Q9UHD2); conditions: at 10 µM
# T1 sequence (whole entry): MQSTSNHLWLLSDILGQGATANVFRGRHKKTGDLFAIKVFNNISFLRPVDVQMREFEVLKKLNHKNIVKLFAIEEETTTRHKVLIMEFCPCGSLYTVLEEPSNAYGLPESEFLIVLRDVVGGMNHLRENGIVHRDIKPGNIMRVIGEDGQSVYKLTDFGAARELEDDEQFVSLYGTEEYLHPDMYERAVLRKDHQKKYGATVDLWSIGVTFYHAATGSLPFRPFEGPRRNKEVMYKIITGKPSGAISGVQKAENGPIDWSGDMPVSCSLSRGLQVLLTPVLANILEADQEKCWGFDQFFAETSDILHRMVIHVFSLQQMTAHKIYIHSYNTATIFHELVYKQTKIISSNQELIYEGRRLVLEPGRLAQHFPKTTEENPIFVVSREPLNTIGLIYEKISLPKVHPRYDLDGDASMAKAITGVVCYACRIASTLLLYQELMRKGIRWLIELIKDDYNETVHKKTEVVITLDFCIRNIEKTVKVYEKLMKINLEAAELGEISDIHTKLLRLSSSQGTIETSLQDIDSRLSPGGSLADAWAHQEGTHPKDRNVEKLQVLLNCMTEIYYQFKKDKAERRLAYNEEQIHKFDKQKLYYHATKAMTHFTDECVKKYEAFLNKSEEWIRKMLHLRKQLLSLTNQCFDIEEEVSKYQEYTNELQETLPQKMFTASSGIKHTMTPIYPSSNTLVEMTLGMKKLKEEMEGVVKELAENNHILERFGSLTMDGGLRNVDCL
# [2] = molecular target: T2, TGF-beta receptor type-1 (Homo sapiens) (UniProt P36897); conditions: at 1 µM
# T2 sequence (whole entry): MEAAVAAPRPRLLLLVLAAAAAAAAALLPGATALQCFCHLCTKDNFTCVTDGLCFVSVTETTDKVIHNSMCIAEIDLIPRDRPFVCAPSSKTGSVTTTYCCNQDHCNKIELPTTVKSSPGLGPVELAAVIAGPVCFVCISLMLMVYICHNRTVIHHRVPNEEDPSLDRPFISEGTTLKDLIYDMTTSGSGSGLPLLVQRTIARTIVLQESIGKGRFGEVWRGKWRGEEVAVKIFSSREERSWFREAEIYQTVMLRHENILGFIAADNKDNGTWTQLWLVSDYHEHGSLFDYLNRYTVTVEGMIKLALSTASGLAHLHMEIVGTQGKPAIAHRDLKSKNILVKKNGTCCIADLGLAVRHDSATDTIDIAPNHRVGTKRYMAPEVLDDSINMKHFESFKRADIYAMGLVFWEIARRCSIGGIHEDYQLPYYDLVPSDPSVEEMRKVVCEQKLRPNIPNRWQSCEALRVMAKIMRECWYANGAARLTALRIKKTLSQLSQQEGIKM
# [3] = molecular target: T2, TGF-beta receptor type-1 (Homo sapiens); conditions: at 10 µM
# [4] = molecular target: Insulin-like growth factor 1 receptor (Homo sapiens) (UniProt P08069); conditions: at 1 µM
# [5] = molecular target: Insulin-like growth factor 1 receptor (Homo sapiens) (UniProt P08069); conditions: at 10 µM
# [6] = molecular target: T3, Inhibitor of nuclear factor kappa-B kinase subunit alpha (Homo sapiens) (UniProt O15111); conditions: at 1 µM
# T3 sequence (whole entry): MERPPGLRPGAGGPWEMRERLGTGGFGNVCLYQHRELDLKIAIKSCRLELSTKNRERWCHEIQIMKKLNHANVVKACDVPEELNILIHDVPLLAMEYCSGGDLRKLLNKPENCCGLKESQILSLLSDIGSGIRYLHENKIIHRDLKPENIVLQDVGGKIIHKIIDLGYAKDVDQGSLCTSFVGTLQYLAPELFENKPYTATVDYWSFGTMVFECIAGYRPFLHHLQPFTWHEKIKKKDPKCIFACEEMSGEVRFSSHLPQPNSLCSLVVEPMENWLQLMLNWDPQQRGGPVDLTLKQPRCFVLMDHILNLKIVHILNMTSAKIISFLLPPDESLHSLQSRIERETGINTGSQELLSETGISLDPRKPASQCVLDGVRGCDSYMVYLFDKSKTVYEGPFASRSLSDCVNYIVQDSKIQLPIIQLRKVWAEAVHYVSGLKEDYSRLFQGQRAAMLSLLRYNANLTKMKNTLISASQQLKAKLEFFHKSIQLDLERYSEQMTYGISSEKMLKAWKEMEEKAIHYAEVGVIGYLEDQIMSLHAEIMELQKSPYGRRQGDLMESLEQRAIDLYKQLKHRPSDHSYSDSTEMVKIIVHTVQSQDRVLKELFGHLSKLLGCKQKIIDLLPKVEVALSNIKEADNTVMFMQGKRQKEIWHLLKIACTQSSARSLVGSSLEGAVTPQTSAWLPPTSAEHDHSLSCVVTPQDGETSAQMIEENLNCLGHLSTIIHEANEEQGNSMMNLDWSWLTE
# [7] = molecular target: T3, Inhibitor of nuclear factor kappa-B kinase subunit alpha (Homo sapiens); conditions: at 10 µM
# [8] = molecular target: T4, Inhibitor of nuclear factor kappa-B kinase subunit beta (Homo sapiens) (UniProt O14920); conditions: at 1 µM
# T4 sequence (whole entry): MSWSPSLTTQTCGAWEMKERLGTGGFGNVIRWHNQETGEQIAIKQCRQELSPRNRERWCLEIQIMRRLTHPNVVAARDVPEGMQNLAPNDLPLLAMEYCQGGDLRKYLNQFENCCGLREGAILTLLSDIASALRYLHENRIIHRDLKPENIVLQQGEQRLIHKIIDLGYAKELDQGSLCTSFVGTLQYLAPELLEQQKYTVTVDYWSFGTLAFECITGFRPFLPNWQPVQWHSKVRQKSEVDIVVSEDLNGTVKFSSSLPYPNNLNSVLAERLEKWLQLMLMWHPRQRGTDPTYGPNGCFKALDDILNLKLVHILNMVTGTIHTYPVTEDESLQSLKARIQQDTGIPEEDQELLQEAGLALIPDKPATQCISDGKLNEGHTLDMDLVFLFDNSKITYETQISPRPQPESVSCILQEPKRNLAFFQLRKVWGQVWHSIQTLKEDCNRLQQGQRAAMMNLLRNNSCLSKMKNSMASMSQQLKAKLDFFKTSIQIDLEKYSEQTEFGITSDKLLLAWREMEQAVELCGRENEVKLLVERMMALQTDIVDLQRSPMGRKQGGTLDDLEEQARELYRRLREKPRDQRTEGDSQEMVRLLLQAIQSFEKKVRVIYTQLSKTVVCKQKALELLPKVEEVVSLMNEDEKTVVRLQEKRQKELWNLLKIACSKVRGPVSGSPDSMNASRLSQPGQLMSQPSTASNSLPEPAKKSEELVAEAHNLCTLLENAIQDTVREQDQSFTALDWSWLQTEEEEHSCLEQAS
# [9] = molecular target: T4, Inhibitor of nuclear factor kappa-B kinase subunit beta (Homo sapiens); conditions: at 10 µM
# [10] = molecular target: Insulin receptor (Homo sapiens) (UniProt P06213); conditions: at 1 µM
# Sequence of Insulin receptor (Homo sapiens) (P06213 28-758 limits assumed): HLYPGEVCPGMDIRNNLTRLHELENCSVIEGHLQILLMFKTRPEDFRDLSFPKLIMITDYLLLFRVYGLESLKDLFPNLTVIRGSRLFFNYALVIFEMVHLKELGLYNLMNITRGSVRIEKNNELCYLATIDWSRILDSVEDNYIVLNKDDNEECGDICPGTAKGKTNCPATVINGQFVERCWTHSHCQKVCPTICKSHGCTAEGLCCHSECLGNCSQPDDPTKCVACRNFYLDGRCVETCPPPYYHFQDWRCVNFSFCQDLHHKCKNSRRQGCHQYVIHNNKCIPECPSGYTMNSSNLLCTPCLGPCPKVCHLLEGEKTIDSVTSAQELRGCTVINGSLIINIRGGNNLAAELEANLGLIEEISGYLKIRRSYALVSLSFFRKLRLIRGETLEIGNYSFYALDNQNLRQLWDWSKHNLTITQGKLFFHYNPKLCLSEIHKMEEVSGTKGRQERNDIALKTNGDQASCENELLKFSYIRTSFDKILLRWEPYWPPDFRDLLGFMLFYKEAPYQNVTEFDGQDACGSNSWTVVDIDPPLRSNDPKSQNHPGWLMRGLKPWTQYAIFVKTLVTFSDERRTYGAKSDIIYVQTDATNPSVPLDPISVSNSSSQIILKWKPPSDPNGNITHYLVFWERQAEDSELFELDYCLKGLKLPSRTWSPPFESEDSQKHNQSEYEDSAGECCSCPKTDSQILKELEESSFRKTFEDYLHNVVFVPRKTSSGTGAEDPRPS
# Sequence of Insulin receptor (Homo sapiens) (P06213 763-1382 limits assumed): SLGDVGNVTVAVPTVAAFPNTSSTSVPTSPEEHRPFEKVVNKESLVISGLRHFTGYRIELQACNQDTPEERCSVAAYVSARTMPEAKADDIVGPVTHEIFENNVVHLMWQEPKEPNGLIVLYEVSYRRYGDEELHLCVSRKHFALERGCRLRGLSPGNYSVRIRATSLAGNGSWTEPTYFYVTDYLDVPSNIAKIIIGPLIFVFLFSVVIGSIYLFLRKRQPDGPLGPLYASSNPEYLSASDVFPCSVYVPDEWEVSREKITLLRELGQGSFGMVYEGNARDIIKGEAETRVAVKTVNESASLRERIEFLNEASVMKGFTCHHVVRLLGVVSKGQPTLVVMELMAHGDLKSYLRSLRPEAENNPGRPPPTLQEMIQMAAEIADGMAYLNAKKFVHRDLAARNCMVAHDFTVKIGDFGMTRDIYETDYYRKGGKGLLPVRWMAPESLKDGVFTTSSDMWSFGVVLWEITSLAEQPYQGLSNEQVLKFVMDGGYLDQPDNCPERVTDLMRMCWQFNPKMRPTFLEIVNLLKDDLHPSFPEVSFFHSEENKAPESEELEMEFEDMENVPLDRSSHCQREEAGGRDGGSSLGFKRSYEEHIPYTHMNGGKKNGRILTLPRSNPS
# Sequence of Insulin-like growth factor 1 receptor (Homo sapiens) (P08069 31-736 limits assumed): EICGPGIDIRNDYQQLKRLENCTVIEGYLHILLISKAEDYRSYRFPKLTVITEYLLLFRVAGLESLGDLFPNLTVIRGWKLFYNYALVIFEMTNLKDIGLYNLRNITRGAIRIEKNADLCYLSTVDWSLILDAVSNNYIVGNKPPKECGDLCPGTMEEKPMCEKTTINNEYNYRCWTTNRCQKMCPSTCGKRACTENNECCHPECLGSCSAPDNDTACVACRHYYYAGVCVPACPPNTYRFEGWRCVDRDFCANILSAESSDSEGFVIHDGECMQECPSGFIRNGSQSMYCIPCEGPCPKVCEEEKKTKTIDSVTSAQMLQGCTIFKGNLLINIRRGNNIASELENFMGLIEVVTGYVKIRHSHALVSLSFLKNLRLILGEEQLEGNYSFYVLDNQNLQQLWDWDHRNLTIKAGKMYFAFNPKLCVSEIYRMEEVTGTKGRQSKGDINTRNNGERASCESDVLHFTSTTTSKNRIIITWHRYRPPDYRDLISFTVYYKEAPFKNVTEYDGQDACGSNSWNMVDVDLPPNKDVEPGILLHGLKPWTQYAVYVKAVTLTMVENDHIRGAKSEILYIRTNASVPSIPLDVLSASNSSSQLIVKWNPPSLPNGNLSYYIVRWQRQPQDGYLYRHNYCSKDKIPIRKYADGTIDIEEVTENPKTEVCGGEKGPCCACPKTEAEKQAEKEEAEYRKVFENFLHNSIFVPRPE
# Sequence of Insulin-like growth factor 1 receptor (Homo sapiens) (P08069 741-1367 limits assumed): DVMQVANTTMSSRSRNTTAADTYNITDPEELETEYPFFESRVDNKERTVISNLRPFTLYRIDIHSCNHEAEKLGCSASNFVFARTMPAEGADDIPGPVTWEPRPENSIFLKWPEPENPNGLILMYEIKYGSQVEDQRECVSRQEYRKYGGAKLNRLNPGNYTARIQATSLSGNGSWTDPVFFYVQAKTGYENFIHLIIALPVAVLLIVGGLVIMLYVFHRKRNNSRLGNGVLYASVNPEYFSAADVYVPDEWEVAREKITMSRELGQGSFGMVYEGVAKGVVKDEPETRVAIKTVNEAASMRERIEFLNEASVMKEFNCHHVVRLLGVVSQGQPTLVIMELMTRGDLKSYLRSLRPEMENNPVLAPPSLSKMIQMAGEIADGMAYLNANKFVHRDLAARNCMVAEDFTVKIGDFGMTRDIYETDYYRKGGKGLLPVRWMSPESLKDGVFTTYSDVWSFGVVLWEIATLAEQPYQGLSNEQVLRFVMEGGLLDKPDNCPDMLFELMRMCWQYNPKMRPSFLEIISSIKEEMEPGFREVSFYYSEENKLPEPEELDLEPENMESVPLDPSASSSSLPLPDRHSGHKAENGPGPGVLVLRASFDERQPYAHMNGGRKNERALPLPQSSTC
structure (smiles),measurement,setting,value
COc1ccc(OC)c2c(=S)c3ccccc3[nH]c12,residual activity,[1],67%
same,residual activity,[2],101%
same,residual activity,[3],81%
same,residual activity,[4],98%
same,residual activity,[5],101%
same,residual activity,[6],99%
same,residual activity,[7],102%
same,residual activity,[8],95%
same,residual activity,[9],95%
same,residual activity,[10],99%
